According to PubChem BioAssay AID1159580 (chemical genetic matrix, 2015):
Hit rate of the full screen: of about 5,500 compounds, about 2,000 (36%) were called active. Not shown: some 18% with an inconclusive outcome. Cut-off read from the data, not from the text of the source: active = normalized growth mostly below about 0.91 (no sharp cut-off); inconclusive = no clear call, values can overlap the other calls; inactive = mostly above about 0.92. Some of the results follow.

Test: chemical genetic growth profiling, strain panel (AID 1159580);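 note: tested at 20 µM; growth read once vehicle control cultures reached saturation at 30 °C; 1 = growth at the plate median or of vehicle wells; lower values mean less growth of the strain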
Conditions: growth OD

Measured: normalized growth

N[C@@H](Cc1ccc(N(CCCl)CCCl)cc1)C(=O)O
inactive: S. cerevisiae deletion strains, locus YJR075W, strain HOC1, stronger effect = lower value 0.986 | S. cerevisiae deletion strains, locus YKL009W, strain mrt4, stronger effect = lower value 0.961 | S. cerevisiae deletion strains, locus YKL068W, stronger effect = lower value 0.971 | S. cerevisiae deletion strains, locus YKL085W, strain MDH1 (second series), stronger effect = lower value 0.991 | S. cerevisiae deletion strains, locus YKL085W, strain MDH1, stronger effect = lower value 0.991 | S. cerevisiae deletion strains, locus YKL160W, strain elf1, stronger effect = lower value 0.968 | S. cerevisiae deletion strains, locus YKL190W, strain CNB1, stronger effect = lower value 0.98 | S. cerevisiae deletion strains, locus YKR001C, strain vps1, stronger effect = lower value 0.961 | S. cerevisiae deletion strains, locus YKR026C, strain gcn3, stronger effect = lower value 0.979 | S. cerevisiae deletion strains, locus YKR091W, strain srl3, stronger effect = lower value 0.975 | S. cerevisiae deletion strains, locus YLL001W, strain dnm1, stronger effect = lower value 0.929 | S. cerevisiae deletion strains, locus YLL026W, stronger effect = lower value 0.989 | S. cerevisiae deletion strains, locus YLL041C, strain sdh2, stronger effect = lower value 0.982 | S. cerevisiae deletion strains, locus YLR027C, strain aat2, stronger effect = lower value 0.995 | S. cerevisiae deletion strains, locus YLR039C, strain RIC1, stronger effect = lower value 0.96 | S. cerevisiae deletion strains, locus YLR058C, strain SHM2, stronger effect = lower value 0.968 | S. cerevisiae deletion strains, locus YLR102C, strain apc9, stronger effect = lower value 0.981 | S. cerevisiae deletion strains, locus YLR113W, strain HOG1, stronger effect = lower value 1.03 | S. cerevisiae deletion strains, locus YLR221C, strain rsa3, stronger effect = lower value 0.958 | S. cerevisiae deletion strains, locus YLR258W, strain gsy2, stronger effect = lower value 0.983 | S. cerevisiae deletion strains, locus YLR262C, strain YPT6 (second series), stronger effect = lower value 0.979 | S. cerevisiae deletion strains, locus YLR262C, strain YPT6, stronger effect = lower value 0.898 | S. cerevisiae deletion strains, locus YLR268W, strain sec22, stronger effect = lower value 0.967 | S. cerevisiae deletion strains, locus YLR320W, strain mms22, stronger effect = lower value 0.97 | S. cerevisiae deletion strains, locus YLR330W, strain CHS5, stronger effect = lower value 0.986 | S. cerevisiae deletion strains, locus YLR342W, strain FKS1 (second series), stronger effect = lower value 0.983 | S. cerevisiae deletion strains, locus YLR342W, strain FKS1, stronger effect = lower value 0.978 | S. cerevisiae deletion strains, locus YLR357W, strain rsc2, stronger effect = lower value 0.954 | S. cerevisiae deletion strains, locus YLR370C, strain arc18, stronger effect = lower value 0.978 | S. cerevisiae deletion strains, locus YLR371W, strain rom2, stronger effect = lower value 0.978 | S. cerevisiae deletion strains, locus YLR384C, strain iki3, stronger effect = lower value 0.985 | S. cerevisiae deletion strains, locus YLR418C, strain cdc73, stronger effect = lower value 0.976 | S. cerevisiae deletion strains, locus YML016C, strain PPZ1, stronger effect = lower value 0.982 | S. cerevisiae deletion strains, locus YML032C, strain rad52, stronger effect = lower value 0.979 | S. cerevisiae deletion strains, locus YML120C, strain ndi1, stronger effect = lower value 0.952 | S. cerevisiae deletion strains, locus YML124C, strain tub3, stronger effect = lower value 0.987 | S. cerevisiae deletion strains, locus YMR058W, strain fet3, stronger effect = lower value 0.983 | S. cerevisiae deletion strains, locus YMR078C, strain ctf18, stronger effect = lower value 0.961 | S. cerevisiae deletion strains, locus YMR125W, strain sto1, stronger effect = lower value 0.97 | S. cerevisiae deletion strains, locus YMR129W, stronger effect = lower value 0.981 | S. cerevisiae deletion strains, locus YMR205C, strain PFK2, stronger effect = lower value 0.974 | S. cerevisiae deletion strains, locus YMR223W, strain ubp8, stronger effect = lower value 0.987 | S. cerevisiae deletion strains, locus YMR231W, strain pep5, stronger effect = lower value 0.987 | S. cerevisiae deletion strains, locus YMR263W, strain SAP30, stronger effect = lower value 0.982 | S. cerevisiae deletion strains, locus YMR307W, strain GAS1, stronger effect = lower value 0.915 | S. cerevisiae deletion strains, locus YNL067W, strain RPL9B, stronger effect = lower value 0.984 | S. cerevisiae deletion strains, locus YNL071W, strain lat1, stronger effect = lower value 0.932 | S. cerevisiae deletion strains, locus YNL128W, strain TEP1, stronger effect = lower value 0.982 | S. cerevisiae deletion strains, locus YNL153C, strain GIM3, stronger effect = lower value 0.976 | S. cerevisiae deletion strains, locus YNL183C, strain NPR1, stronger effect = lower value 0.966 | S. cerevisiae deletion strains, locus YNL209W, strain ssb2, stronger effect = lower value 0.983 | S. cerevisiae deletion strains, locus YNL233W, strain BNI4, stronger effect = lower value 0.994 | S. cerevisiae deletion strains, locus YNL248C, strain rpa49, stronger effect = lower value 0.978 | S. cerevisiae deletion strains, locus YNL250W, strain rad50, stronger effect = lower value 0.969 | S. cerevisiae deletion strains, locus YNL271C, strain bni1, stronger effect = lower value 0.979 | S. cerevisiae deletion strains, locus YNL298W, strain CLA4, stronger effect = lower value 0.979 | S. cerevisiae deletion strains, locus YNL307C, strain MCK1, stronger effect = lower value 0.985 | S. cerevisiae deletion strains, locus YNL322C, strain KRE1 (second series), stronger effect = lower value 0.989 | S. cerevisiae deletion strains, locus YNL322C, strain KRE1, stronger effect = lower value 0.982 | S. cerevisiae deletion strains, locus YNR049C, strain mso1, stronger effect = lower value 0.977 | S. cerevisiae deletion strains, locus YNR052C, strain pop2, stronger effect = lower value 0.974 | S. cerevisiae deletion strains, locus YOL006C, strain TOP1, stronger effect = lower value 0.954 | S. cerevisiae deletion strains, locus YOL012C, strain htz1 0.837 | S. cerevisiae deletion strains, locus YOL147C, strain pex11, stronger effect = lower value 0.986 | S. cerevisiae deletion strains, locus YOR001W, strain rrp6, stronger effect = lower value 0.988 | S. cerevisiae deletion strains, locus YOR061W, strain CKA2, stronger effect = lower value 0.962 | S. cerevisiae deletion strains, locus YOR069W, strain VPS5, stronger effect = lower value 0.998 | S. cerevisiae deletion strains, locus YOR070C, strain gyp1, stronger effect = lower value 0.979 | S. cerevisiae deletion strains, locus YOR080W, strain dia2, stronger effect = lower value 0.995 | S. cerevisiae deletion strains, locus YOR083W, strain WHI5, stronger effect = lower value 0.963 | S. cerevisiae deletion strains, locus YOR106W, strain vam3, stronger effect = lower value 0.996 | S. cerevisiae deletion strains, locus YOR136W, strain idh2, stronger effect = lower value 0.989 | S. cerevisiae deletion strains, locus YOR144C, strain elg1, stronger effect = lower value 0.99 | S. cerevisiae deletion strains, locus YOR184W, strain ser1, stronger effect = lower value 0.96 | S. cerevisiae deletion strains, locus YOR231W, strain MKK1, stronger effect = lower value 1.01 | S. cerevisiae deletion strains, locus YOR265W, strain rbl2, stronger effect = lower value 0.989 | S. cerevisiae deletion strains, locus YOR270C, strain vph1, stronger effect = lower value 0.981 | S. cerevisiae deletion strains, locus YOR290C, strain snf2, stronger effect = lower value 0.909 | S. cerevisiae deletion strains, locus YOR316C, strain cot1, stronger effect = lower value 0.97 | S. cerevisiae deletion strains, locus YPL051W, strain arl3, stronger effect = lower value 0.974 | S. cerevisiae deletion strains, locus YPL055C, strain LGE1, stronger effect = lower value 0.963 | S. cerevisiae deletion strains, locus YPL078C, strain atp4, stronger effect = lower value 0.974 | S. cerevisiae deletion strains, locus YPL106C, strain sse1, stronger effect = lower value 0.976 | S. cerevisiae deletion strains, locus YPL240C, strain hsp82, stronger effect = lower value 0.989 | S. cerevisiae deletion strains, locus YPL241C, strain CIN2, stronger effect = lower value 1.04 | S. cerevisiae deletion strains, locus YPL256C, strain CLN2, stronger effect = lower value 1.02 | S. cerevisiae deletion strains, locus YPR119W, strain clb2, stronger effect = lower value 0.991 | S. cerevisiae deletion strains, locus YPR141C, strain kar3, stronger effect = lower value 0.961 | S. cerevisiae deletion strains, locus YPR163C, strain tif3, stronger effect = lower value 0.984 | S. cerevisiae deletion strains, locus YPR167C, strain met16, stronger effect = lower value 0.972 | S. cerevisiae deletion strains, strain wtn01, stronger effect = lower value 0.982 | S. cerevisiae strains, strain wild type, stronger effect = lower value 0.983
